In PubChem BioAssay (NCATS):
Inconclusive results are not listed. Active and inactive are the calls of the source. Unless noted, calls come from the whole dose curve; as a rule, active = well fitted curve in the direction sought with a large enough effect; inconclusive = small, poorly fitted or top-dose-only effect, or another doubt; inactive = no such curve, though single readings can be large; an effect the other way counts as inactive or inconclusive.

Assays:
[1] = Validation screen for small molecules that induce DNA re-replication in MCF 10A normal breast cells (AID 463097); note: nearly all actives have a fitted effect of over 60% in size
Summary of the method: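 250 MCF 10A cells/well; compound pin-transferred; 48 hr, 37 C, 5% CO2; Hoechst 40 min; imaged 405/500-530 nm. Hits = more high-intensity nuclei.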

[2] = target: Ubiquitin carboxyl-terminal hydrolase 2 (Homo sapiens) (UniProt O75604); experiment: qHTS Validation Assay for Inhibitors of Ubiquitin-specific Protease USP2a Using CHOP2 as the Reporter (AID 463106)
Summary of the method: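 Fluorescence read-out at Ex 485nm/Em 531nm after 60min RT, following addition of 25nM Ub-CHOP2 plus 25nM reporter substrate to USP2 core (10nM) pretreated 30min with compound. Data normalized to NEM full inhibition; concentration-response curves fitted.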

[3] = target: DNA polymerase III PolC-type (Bacillus subtilis (strain 168)) (UniProt P13267); experiment: qHTS Validation Assay for the Inhibitors of DNA Replication in Gram-Positive Bacteria (AID 485295);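 note: reconstituted holoenzyme with PolC plus beta clamp SSB and primase; PicoGreen fluorescence of double-stranded DNA made on primed circular M13 template; series mostly up to about 57 µM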
Summary of the method: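 PicoGreen fluorescence (ex 480–485/em 535–540 nm) reports dsDNA synthesized on ssM13Gori template with dNTPs/NTPs. Enzyme: holoenzyme rebuilt from purified PolC, beta subunit, SSB and primase. Compound preincubated before substrate addition; RT throughout.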

[4] = target: Tumor susceptibility gene 101 protein (Homo sapiens) (UniProt Q99816); experiment: qHTS Validation Assay for Iinhibitors of HIV-1 Budding by Blocking the Interaction of PTAP/TSG101 (AID 485342; calls by dose curve)
Summary of the method: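 FP read-out: FITC-PTAP peptide, 50 nM final, binding Tsg101 binding domain, 10 uM final; 20 min r.t.; 10 mM HEPES pH 7.5, 0.15 M NaCl, 0.01% Tween 20, 3 mM EDTA, 0.1 mM TCEP.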

[5] = qHTS Validation Assay to Find Inhibitors of Chronic Active B-Cell Receptor Signaling (AID 485345; active = well fitted curve in the direction sought with a large enough effect in the main read-out, with a control signal flat, not every such curve was filed as active)
Summary of the method: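 TMD8 ABC-DLBCL cells stably carrying doxycycline-inducible IkappaBalpha–green luciferase fusion plus unfused red luciferase; compounds 46 uM to 3 nM, 4 h at 37C with doxycycline. Corrected green/red luminescence ratio normalized to 10 uM MG-132 and basal cell wells; curves fitted.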

[6] = target: Beta-2 adrenergic receptor (Homo sapiens) (UniProt P07550); experiment: qHTS validation assay of beta-arrestin-biased ligands of beta2-adrenergic receptor (AID 485366)
Summary of the method: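 Compound series up to 46 microM applied to beta2-AR/beta-arrestin Tango cells, 18 hr, 37 degrees C, 5% CO2. Read-out: tTA-driven luciferase luminescence, converted to %Activity; concentration-response curves assigned curve classes.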

[7] = target: ATP-dependent 6-phosphofructokinase (Trypanosoma brucei brucei) (UniProt O15648); experiment: qHTS Validation Assay to Find Inhibitors of T. brucei phosphofructokinase (AID 485368); conditions: outcome: dose series up to 57.5 µM
Summary of the method: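 qHTS format, up to 57 uM. PFK 1.25 nM; F6P 0.5 mM; ATP 0.1 mM; 5 mM MgCl2, 0.01% Tween20, 0.1% BSA; 0.1 M TEA pH 8.0; 45 min RT; ADP-Glo readout; no-enzyme control = full inhibition.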

[8] = Quantitative high throughput screen for delayed death inhibitors of the malarial parasite plastid, 48 hour incubation (AID 488752); note: nearly all actives have a fitted effect of over 65% in size; note: potency is the fitted concentration of half-maximal effect
Summary of the method: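 Luciferase-expressing P. falciparum in RBCs, 2% Hct, 0.1% parasitemia final; RPMI 1640 + 0.5% Albumax; 48 h, 37 C, 5% CO2; luminescence readout, signal drop = growth inhibition.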

[9] = target: Flap endonuclease 1 (Homo sapiens) (UniProt P39748); experiment: qHTS Validation Assay for the Inhibitors of Human Flap endonuclease 1 (FEN1) (AID 488816)
Summary of the method: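 Enzyme reagent 10 nM; cpds pinned; 15 min RT preinc.; substrate 50 nM final; reads t=0 and 15 min; no-enzyme buffer wells as neg. control; normalized data, 4-parameter Hill fit.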

[10] = target: M-phase phosphoprotein 8 (Homo sapiens) (UniProt Q99549); experiment: qHTS Validation Assay for Inhibitors for MPP8 Chromodomain Interactions with Methylated Histone Tails (AID 488949);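 note: AlphaScreen signal from MPP8 chromodomain bound to biotinylated H3K9me3 peptide; top concentration of the series differs between compounds; nearly all actives have a fitted effect of over 55% in size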
Summary of the method: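 AlphaScreen read-out: streptavidin donor and nickel chelate acceptor beads (final 10 ug/mL), 30 min in the dark at RT. Complex of 50 nM MPP8 and 50 nM b-H3(1-18)K9me3 peptide had been exposed to compounds for 30 min beforehand.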

[11] = target: Chromobox protein homolog 1 (Homo sapiens) (UniProt P83916); experiment: qHTS Validation Assay for Inhibitors of HP1-beta Chromodomain Interactions with Methylated Histone Tails (AID 488953);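 note: loss of AlphaScreen luminescence from HP1-beta binding biotinylated H3K9me3 peptide; series mostly up to about 110 µM; nearly all actives have a fitted effect of over 50% in size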
Summary of the method: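 AlphaScreen proximity readout: streptavidin donor and Ni-chelate acceptor beads, 10 ug/mL final, 30 min dark, RT. Complex of 50 nM HP1-beta and 50 nM b-H3(1-18)K9me3 formed 30 min, then compound-treated 30 min; PBS pH 7.4/0.01% Tween-20.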

[12] = target: Methanococcus maripaludis chaperonin (MmCpn) (UniProt Q6LX38); experiment: High-Throughput Screening for Modulators of Cytosolic Chaperonin Activity: MmCpn Primary Screen (AID 488978);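 note: 50 nM MmCpn enzyme hydrolysing 30 µM ATP at 37 °C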
Summary of the method: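 ADP formation read by HTRF Transcreener, 665/590 nm emission after 320 nm excitation. Enzyme: archaeal chaperonin at 50 nM final; substrate ATP 30 uM final; 10 min, 37C, after 5 min compound preincubation at RT.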

[13] = target: Thyrotropin receptor (Homo sapiens) (UniProt P16473); experiment: qHTS Assay for Antagonists of the Thyroid Stimulating Hormone Receptor (AID 488980); note: series mostly up to about 58 µM
Summary of the method: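 TSHR-HEK293 cells; 70 uM RO 20-1724 PDE inhibitor; compound + EC80 TSH (4 nM final); anti-cAMP cryptate antibody/cAMP-d2 in lysis buffer, 30 min RT; HTRF 665/620 nm read.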

[14] = target: D(1A) dopamine receptor (Homo sapiens) (UniProt P21728); experiment: HTS Assay for Allosteric Agonists of the Human D1 Dopamine Receptor: Primary Screen for Agonists (AID 488981)
Summary of the method: (§1)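 Tetracycline-induced HEK293 Trex D1 cells with forced coupling to calcium, loaded with no-wash calcium dye; kinetic fluorescence read 180 s after compound addition for agonism, then a further 180 s after an EC20 dopamine challenge for potentiation.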

[15] = target: D(1A) dopamine receptor (Homo sapiens) (UniProt P21728); experiment: HTS Assay for Allosteric Agonists of the Human D1 Dopamine Receptor: Primary Screen for Potentiators (AID 488982)
Summary of the method: as §1

[16] = target: D(1A) dopamine receptor (Homo sapiens) (UniProt P21728); experiment: HTS Assay for Allosteric Agonists of the Human D1 Dopamine Receptor: Primary Screen for Antagonists (AID 488983);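 note: calcium flux response to an EC80 dopamine challenge measured with no-wash dye; nearly all actives have a fitted effect of over 65% in size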; note: potency is the fitted concentration of half-maximal effect
Summary of the method: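 Calcium flux readout, no-wash dye, inducible HEK293 T-REx D1 line (force-coupled). Compound added after 10 s baseline, 180 s kinetic read; then dopamine at EC80, further 180 s read.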

[17] = target: Thioredoxin reductase 1, cytoplasmic (Rattus norvegicus) (UniProt O89049); experiment: qHTS Assay for Substrates of Mammalian Selenoprotein Thioredoxin Reductase 1 (TrxR1) (AID 488772);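 note: series mostly up to about 57 µM; a drop in NADPH fluorescence below the no-compound background marks a TrxR1 substrate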
Summary of the method: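 In this dual-purpose format, potential substrates are identified from the first fluorescence read after selenite addition, not from the 8-minute delta. Rat enzyme is preincubated with NADPH and then with compound at ~22 deg C.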

[18] = target: Thioredoxin reductase 1, cytoplasmic (Rattus norvegicus) (UniProt O89049); experiment: qHTS Assay for Inhibitors of Mammalian Selenoprotein Thioredoxin Reductase 1 (TrxR1) (AID 488773); conditions: Potency: inhibition; note: nearly all actives have a fitted effect of over 40% in size; note: potency is the fitted concentration of half-maximal effect
Summary of the method: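 Inhibition is scored from the loss of NADPH fluorescence between first and last reads of an 8-min kinetic run. Selenite (400 uM) was the substrate, added after 15 min compound preincubation at room temperature.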

[19] = target: Transient receptor potential cation channel subfamily V member 1 (Homo sapiens) (UniProt Q8NER1); experiment: HTS Assay for Compounds that Act as Enhancers of the Vanilloid Receptor 1 (AID 488979)
Summary of the method: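 TRPV1 cells loaded with Fluo-8 calcium dye; compound added and Ca2+ signal (ex 480/em 520 nm) followed 3 min, then capsaicin at EC20 added and read 2 more min to detect enhancement.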

[20] = Quantitative high throughput screen for delayed death inhibitors of the malarial parasite plastid, 96 hour incubation (AID 488745);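 note: luciferase-expressing P. falciparum in erythrocytes at 2% hematocrit and 0.1% parasitemia; series mostly up to about 29 µM; nearly all actives have a fitted effect of over 70% in size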
Summary of the method: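 Luciferase-expressing P. falciparum, infected RBCs 2% Hct/0.1% parasitemia (final); 96 h cpd exposure, 37 C, 5% CO2; RPMI 1640 + 0.5% Albumax, bicarbonate, gentamycin. Readout: luminescence loss = growth inhibition.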

Measured: Potency

Sequence of ATP-dependent 6-phosphofructokinase (Trypanosoma brucei brucei) (O15648 whole entry, looked up): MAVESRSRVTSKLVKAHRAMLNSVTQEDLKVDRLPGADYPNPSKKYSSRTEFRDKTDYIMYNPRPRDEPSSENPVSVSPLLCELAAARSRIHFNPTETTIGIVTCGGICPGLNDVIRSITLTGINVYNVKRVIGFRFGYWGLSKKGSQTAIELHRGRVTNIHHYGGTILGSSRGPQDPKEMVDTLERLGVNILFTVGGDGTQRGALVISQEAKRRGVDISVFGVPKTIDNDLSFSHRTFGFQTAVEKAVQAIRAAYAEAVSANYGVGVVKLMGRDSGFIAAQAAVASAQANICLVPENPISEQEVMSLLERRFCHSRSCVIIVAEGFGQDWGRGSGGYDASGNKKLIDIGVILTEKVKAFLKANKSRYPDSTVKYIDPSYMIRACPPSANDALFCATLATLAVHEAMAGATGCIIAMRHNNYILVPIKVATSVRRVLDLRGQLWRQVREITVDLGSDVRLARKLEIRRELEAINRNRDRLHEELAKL
Sequence of Flap endonuclease 1 (Homo sapiens) (P39748 whole entry, looked up): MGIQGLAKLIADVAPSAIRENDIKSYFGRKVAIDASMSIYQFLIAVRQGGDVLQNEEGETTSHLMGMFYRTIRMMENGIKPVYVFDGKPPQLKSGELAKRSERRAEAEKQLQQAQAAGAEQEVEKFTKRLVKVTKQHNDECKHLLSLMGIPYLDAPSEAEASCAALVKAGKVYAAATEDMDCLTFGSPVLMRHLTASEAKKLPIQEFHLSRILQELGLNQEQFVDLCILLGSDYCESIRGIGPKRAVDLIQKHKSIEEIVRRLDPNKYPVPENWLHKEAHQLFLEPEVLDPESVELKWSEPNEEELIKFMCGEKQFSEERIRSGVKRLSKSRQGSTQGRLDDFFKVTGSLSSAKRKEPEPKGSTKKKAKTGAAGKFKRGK
Sequence of Methanococcus maripaludis chaperonin (MmCpn) (Q6LX38 1-543): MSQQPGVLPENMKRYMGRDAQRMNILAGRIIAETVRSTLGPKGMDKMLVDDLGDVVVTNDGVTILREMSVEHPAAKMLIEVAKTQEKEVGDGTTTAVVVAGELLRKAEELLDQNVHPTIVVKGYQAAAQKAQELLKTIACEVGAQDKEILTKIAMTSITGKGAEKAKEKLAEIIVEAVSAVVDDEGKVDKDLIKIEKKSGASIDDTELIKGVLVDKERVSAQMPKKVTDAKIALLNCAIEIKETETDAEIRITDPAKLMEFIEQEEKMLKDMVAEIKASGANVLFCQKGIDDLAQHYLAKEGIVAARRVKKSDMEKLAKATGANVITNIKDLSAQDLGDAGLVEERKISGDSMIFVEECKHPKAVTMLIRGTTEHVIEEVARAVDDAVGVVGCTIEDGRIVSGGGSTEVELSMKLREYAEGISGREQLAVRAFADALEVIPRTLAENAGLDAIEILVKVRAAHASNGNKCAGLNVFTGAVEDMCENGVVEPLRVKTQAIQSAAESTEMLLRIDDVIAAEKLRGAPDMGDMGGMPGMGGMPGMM
Sequence of Beta-2 adrenergic receptor (Homo sapiens) (P07550 whole entry, looked up): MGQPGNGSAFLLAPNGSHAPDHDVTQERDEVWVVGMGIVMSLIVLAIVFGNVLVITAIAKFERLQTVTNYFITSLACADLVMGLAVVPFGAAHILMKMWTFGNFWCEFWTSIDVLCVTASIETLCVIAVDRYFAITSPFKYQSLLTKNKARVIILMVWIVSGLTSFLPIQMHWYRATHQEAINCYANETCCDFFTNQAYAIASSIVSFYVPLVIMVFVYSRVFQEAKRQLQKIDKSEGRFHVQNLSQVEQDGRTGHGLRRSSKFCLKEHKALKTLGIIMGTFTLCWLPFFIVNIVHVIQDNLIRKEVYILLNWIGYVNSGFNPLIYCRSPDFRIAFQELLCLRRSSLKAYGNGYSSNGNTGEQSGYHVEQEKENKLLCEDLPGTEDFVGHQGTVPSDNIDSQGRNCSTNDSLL
Sequence of Transient receptor potential cation channel subfamily V member 1 (Homo sapiens) (Q8NER1 whole entry, looked up): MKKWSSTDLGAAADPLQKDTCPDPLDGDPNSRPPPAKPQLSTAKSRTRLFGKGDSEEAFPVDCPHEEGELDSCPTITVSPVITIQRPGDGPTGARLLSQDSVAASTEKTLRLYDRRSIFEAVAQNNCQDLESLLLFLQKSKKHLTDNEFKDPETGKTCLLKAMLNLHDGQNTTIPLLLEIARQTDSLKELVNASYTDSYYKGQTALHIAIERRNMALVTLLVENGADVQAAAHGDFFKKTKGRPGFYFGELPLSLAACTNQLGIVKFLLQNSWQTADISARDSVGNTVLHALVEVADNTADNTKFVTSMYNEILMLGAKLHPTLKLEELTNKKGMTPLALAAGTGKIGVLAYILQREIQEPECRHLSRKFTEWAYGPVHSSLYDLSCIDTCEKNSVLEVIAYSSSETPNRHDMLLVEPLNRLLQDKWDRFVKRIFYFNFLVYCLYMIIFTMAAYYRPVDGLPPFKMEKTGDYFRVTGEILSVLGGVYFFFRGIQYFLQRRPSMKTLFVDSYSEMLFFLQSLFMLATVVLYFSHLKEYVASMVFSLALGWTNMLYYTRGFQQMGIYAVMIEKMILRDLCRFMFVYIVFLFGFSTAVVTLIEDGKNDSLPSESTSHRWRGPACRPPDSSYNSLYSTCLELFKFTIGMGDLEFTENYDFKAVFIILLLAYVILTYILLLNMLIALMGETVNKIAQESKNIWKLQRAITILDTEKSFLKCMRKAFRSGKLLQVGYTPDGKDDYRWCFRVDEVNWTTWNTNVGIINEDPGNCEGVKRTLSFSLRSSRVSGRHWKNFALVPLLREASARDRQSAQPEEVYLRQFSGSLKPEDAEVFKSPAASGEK
Sequence of Chromobox protein homolog 1 (Homo sapiens) (P83916 whole entry, looked up): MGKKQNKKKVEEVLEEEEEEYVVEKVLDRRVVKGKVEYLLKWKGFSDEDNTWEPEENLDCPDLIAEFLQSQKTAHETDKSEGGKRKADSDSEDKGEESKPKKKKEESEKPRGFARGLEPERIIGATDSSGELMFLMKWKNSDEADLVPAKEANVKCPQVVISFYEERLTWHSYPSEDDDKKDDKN
Sequence of DNA polymerase III PolC-type (Bacillus subtilis (strain 168)) (P13267 whole entry, looked up): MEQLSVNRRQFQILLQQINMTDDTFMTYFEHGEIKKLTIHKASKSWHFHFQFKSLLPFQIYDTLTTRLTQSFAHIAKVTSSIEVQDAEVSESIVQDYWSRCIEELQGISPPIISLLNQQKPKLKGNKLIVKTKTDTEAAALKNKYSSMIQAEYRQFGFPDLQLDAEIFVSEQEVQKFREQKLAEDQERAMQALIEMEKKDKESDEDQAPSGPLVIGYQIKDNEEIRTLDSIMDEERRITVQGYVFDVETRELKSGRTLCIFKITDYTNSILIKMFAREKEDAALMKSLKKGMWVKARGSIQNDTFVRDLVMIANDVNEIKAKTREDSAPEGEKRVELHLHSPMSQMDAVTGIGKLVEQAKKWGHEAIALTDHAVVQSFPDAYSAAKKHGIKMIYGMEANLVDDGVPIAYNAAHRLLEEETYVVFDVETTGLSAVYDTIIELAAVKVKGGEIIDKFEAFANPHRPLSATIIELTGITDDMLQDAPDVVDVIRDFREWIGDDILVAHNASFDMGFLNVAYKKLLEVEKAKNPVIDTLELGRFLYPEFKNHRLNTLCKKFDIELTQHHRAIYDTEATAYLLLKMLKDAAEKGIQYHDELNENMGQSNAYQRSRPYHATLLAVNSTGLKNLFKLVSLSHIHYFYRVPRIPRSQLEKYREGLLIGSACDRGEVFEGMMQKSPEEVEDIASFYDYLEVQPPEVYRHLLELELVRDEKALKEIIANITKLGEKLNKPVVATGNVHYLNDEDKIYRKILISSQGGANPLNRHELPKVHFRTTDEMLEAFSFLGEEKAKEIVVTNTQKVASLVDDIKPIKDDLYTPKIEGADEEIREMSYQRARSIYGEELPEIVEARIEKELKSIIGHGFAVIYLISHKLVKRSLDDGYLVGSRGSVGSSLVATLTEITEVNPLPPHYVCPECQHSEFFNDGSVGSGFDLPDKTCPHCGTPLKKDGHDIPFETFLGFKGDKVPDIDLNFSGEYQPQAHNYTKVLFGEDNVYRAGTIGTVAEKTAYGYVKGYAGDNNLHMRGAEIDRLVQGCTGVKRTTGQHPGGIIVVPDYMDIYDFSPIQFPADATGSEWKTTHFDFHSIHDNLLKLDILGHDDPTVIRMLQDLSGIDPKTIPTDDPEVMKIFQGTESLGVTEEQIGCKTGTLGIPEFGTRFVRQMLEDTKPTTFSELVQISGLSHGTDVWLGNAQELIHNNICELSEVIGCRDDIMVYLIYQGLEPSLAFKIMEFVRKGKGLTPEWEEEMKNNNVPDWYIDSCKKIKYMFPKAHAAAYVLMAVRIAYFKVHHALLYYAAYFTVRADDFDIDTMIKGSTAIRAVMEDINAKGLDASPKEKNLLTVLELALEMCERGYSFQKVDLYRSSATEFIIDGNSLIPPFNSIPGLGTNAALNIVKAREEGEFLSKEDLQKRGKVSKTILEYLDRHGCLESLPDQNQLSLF
Sequence of D(1A) dopamine receptor (Homo sapiens) (P21728 whole entry, looked up): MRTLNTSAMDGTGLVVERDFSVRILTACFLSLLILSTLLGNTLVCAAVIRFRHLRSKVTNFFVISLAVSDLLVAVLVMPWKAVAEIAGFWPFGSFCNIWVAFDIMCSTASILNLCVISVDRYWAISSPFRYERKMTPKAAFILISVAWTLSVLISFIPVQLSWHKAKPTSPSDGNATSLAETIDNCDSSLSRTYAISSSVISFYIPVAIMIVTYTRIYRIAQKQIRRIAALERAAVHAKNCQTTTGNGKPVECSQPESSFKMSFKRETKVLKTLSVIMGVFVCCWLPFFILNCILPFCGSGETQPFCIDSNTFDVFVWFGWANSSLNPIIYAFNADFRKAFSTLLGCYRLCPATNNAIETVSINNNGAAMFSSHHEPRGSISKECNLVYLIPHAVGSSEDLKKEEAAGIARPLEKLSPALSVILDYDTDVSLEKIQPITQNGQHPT

COC(=O)[C@@H](N)Cc1ccc(O)c(O)c1
not listed: [17] | [18] | [19] | [20]
inactive: all other assays above

CCCOc1ccccc1-c1nc2n[nH]nc2c(=O)[nH]1
not listed: [20]
inactive: all other assays above

CCCCNC(=O)NS(=O)(=O)c1ccc(C)cc1
not listed: [13] | [14] | [19]
inactive: all other assays above

CN(C)C/C=C(/c1ccc(Br)cc1)c1cccnc1
active: [8] 13.1 µM | [16] 12.6 µM
not listed: [11] | [17] | [18] | [19] | [20]
inactive: all other assays above

Cc1scc2c1N(C(=O)CN1CCN(C)CC1)c1ccccc1NC2=O
not listed: [7] | [9] | [11] | [15] | [18]
inactive: all other assays above

COc1ccc(CN(CCN(C)C)c2ccccn2)cc1
not listed: [13] | [17]
inactive: all other assays above

CNCCC(Oc1ccccc1OC)c1ccccc1 (configuration not stated)
not listed: [16] | [20]
inactive: all other assays above

CN(C)CCN(Cc1cccs1)c1ccccn1
not listed: [14] | [18] | [19]
inactive: all other assays above

CCCN(CCC)C(=O)C(CCC(=O)O)NC(=O)c1ccccc1 (configuration not stated)
not listed: [13] | [18] | [19]
inactive: all other assays above

CCN(CC)CC(=O)Nc1c(C)cccc1C
not listed: [7] | [10] | [14] | [19]
inactive: all other assays above

O=c1[nH]c(=O)n([C@H]2C[C@H](O)[C@@H](CO)O2)cc1Br
not listed: [14] | [17] | [18] | [19]
inactive: all other assays above

CCCN(CCC)CCc1cccc2c1CC(=O)N2
not listed: [7] | [14] | [17]
inactive: all other assays above

NC(N)=N/N=C/c1c(Cl)cccc1Cl
not listed: [9] | [14] | [15] | [16] | [18] | [19] | [20]
inactive: all other assays above

C[N+](C)(C)CCOC(=O)CCC(=O)OCC[N+](C)(C)C
not listed: [16] | [18]
inactive: all other assays above

CCN1CCc2nc(N)oc2CC1
active: [18] 29.9 µM
not listed: [17] | [20]
inactive: all other assays above

Cc1ccc(S(=O)(=O)NC(=O)NN2CCCCCC2)cc1
not listed: [7] | [12] | [19]
inactive: all other assays above
